# Experimental data from PubChem BioAssay AID2494 (National Center for Advancing Translational Sciences (NCATS), 2010).
# Activity calls are given as the source filed them.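 How the source made its calls: active means compounds that inhibit caspase-1 with a complete, partial or top-dose-only concentration response; inactive means the rest.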
# Molecular target: Caspase-1 (Homo sapiens) (UniProt P29466)
# Experiment: Confirmation Assay for Allosteric/Competitive Inhibitors of Caspase-1
# Details: Caspase-1 enzyme, fluorogenic peptide substrate, kinetic rate
# From the text: NIH Molecular Libraries Screening Centers Network [MLSCN] NIH Chemical Genomics Center [NCGC] MLSCN Grant: 1 X01 MH078950-01 PI Name: Dr. James Wells, Dr. Enrique Perez-Paya, Dr.Janice Williams, Dr. Dennis Wolan, a person NCGC Assay Overview: The caspases (Cysteine Aspartyl Protease) comprise a related family of 14 dimeric proteases that are critical mediators of apoptosis (programmed cell death) and inflammation. The caspases represent an important class of drug targets for stroke, ischemia, cancer and inflammatory diseases. […] One goal of this project was to identify compounds that act as allosteric inhibitors via stabilizing the procaspase form of the enzyme. Previous work in Well's laboratory has shown that such allosteric inhibitors can be identified and these act by binding at the dimer interface of enzyme (Hardy, Lam et al., 2004). The biochemical assay was configured using purified caspase 1 at a high enzyme concentration to promote formation of the homodimers and thus facilitate the identification of allosteric inhibitors. The overall goal was to identify reversible inhibitors with better drug-like properties than the currently available set of aspartyl-containing peptidomimetics that covalently bind the active site. Caspase 1 was assayed using the profluorescent substrate […]. After initiation of the assay with substrate the plates were rapidly read using an automated robotic system (Kalypsys, Inc.) to maintain consistent timing. A kinetic mode of detection was used where the initial rate was collected (estimated final product formation was ~10%). Compounds were screened as a concentration-titration series that ranged from 57 uM to 0.7 nM. Below is the protocol used for caspase 1.
# Caspase-1 was dispensed ([…]) into a 1536-well black solid-bottom microplate (Greiner Bio-One, Monroe, USA) using a Bio-RAPTR (Beckman Coulter, Fullerton, USA) nanoliter dispenser for automated addition of reagents, to give a final enzyme concentration of 2 nM. Assay buffer was 50 mM HEPES, pH7.4, containing 1M sodium citrate, 100 mM NaCl, 0.1 mM EDTA, 10 mM DTT, 0.01% CHAPS, 1% DMSO, and 0.1 mg/mL bovine serum albumin (BSA). Aliquots of test compound (23 nL) from a DMSO stock solution were transferred to the enzyme-containing wells using a pintool transfer station (Kalypsys Inc., San Diego, USA), and the plates were incubated for 15 min at room temperature. Each compound was added as a 12-point titration in duplicate. Substrate was dispensed ([…]) to give a final caged fluorescent peptide substrate (Ac-LEHD-AMC) concentration of […], and the initial reaction rate was monitored over 20 min at room temperature. Free AMC was measured by fluorescence detection (lex=340 nm, lem=450) with a ViewLux charge-coupled device-based imager (PerkinElmer, Waltham, USA). Percent inhibition was calculated from the median values of the uninhibited and the uncatalyzed controls, and IC50 values were determined by fitting the concentration-response data with a four-parameter Hill equation as previously described (http://www.ncgc.nih.gov/pub/openhts/curvefit/).
SMILES,Potency,outcome
CC(C)(C)[C@H](NC(=O)c1cc(Cl)cc(Cl)c1)C(=O)N1CCC[C@H]1C(=O)N[C@H](C#N)CC(=O)O,0.436 nM (active),–
COc1ccc(C(=O)N[C@H](C(=O)N2CCC[C@H]2C(=O)N[C@H](C#N)CC(=O)O)C(C)(C)C)cc1Cl,0.439 nM (active),–
CC(C)(C)[C@H](NC(=O)c1ccc(N)c(Cl)c1)C(=O)N1CCC[C@H]1C(=O)N[C@H](C#N)Cc1nn[nH]n1,20.4 nM (active),–
CC(C)(C)[C@H](NC(=O)c1ccc(N)c(Cl)c1)C(=O)N1CCC[C@H]1C(=O)N[C@H](C#N)CC(=O)O,0.316 nM (active),–
CC(C)(C)[C@H](NC(=O)c1ccc(C(F)(F)F)cc1)C(=O)N1CCC[C@H]1C(=O)N[C@H](C#N)CC(=O)O,8.33 nM (active),–
CCOC(=O)C[C@@H](C#N)NC(=O)[C@@H]1CCCN1C(=O)[C@@H](NC(=O)c1ccc(N)c(Cl)c1)C(C)(C)C,145 nM (active),–
CC(=O)N[C@@H](Cc1ccc(O)cc1)C(=O)N[C@H](C(=O)N[C@@H](C)C(=O)N[C@H](C#N)CC(=O)O)C(C)C,2.51 nM (active),–
CC(=O)N[C@H](C(=O)N[C@@H](C)C(=O)N[C@H](C#N)CC(=O)O)C(C)C,–,inactive
CONC(=O)C[C@@H](C#N)NC(=O)[C@@H]1CCCN1C(=O)[C@@H](NC(=O)c1ccc(N)c(Cl)c1)C(C)(C)C,145 nM (active),–
Cc1ccccc1C(=O)N[C@H](C(=O)N1CCC[C@H]1C(=O)N[C@H](C#N)CC(=O)O)C(C)(C)C,2.78 nM (active),–
